Records with an inconclusive call do not appear. Values without a mark were called inactive. Calls of active or inactive are those of the source. The call rests on the fitted dose curve; in most records, active means well fitted curve in the direction sought with a large enough effect; inconclusive means small, poorly fitted or top-dose-only effect, or another doubt; inactive means no such curve, though single readings can be large; an effect the other way counts as inactive or inconclusive.

This is an account of results in PubChem BioAssay (NCATS).

In assay [1] the test system is Zika virus NS2B-NS3 protease (linked construct). The assay can be described thus: Primary screen NINDS Rhodamine qHTS for Zika virus inhibitors (AID 1347160). Further: nearly all actives have a fitted effect of over 55% in size. Further: potency means the concentration at half of the fitted maximal effect. On activity change, negative = inhibition: on the % scale 0 is the no-effect control and ±100 the full control effect. Summed up: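 Rhodamine110-peptide cleavage (1.5 µM substrate) by 25 nM linked NS2B-NS3 enzyme at pH 8.0 (Tris, Tween 20), after 15 min RT preincubation with compounds; 15-min fluorescence change normalized to controls and Hill-fitted.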
For orientation: Quantitative high-throughput screening tests each substance at several concentrations.

Assay [2] can be described thus: OV-SAHO Cancer Cell Toxicity qHTS against the NCATS CANVASS Library (AID 1347348). Further: series mostly up to about 38 µM; on the % scale 0 is the no-effect control and ±100 the full control effect; nearly all actives have a fitted effect of over 55% in size. An outline of the steps:
(§1)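 Toxicity is measured over 72 h of compound exposure at 37 degrees C under 5% CO2. Each well holds 1000 cells, pre-incubated for 4 hours before dosing across an 11-point range. CellTiter-Glo luminescence gives viability.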

The nature of assay [3]: Panc-1005 Cancer Cell Toxicity qHTS against the NCATS CANVASS Library (AID 1347349). Further: series mostly up to about 38 µM; on the % scale 0 is the no-effect control and ±100 the full control effect; nearly all actives have a fitted effect of over 60% in size. Summed up:
as §1

Assay [4] in a line: A2780 Cisplatin Sensitive Ovarian Cancer Cell Toxicity qHTS against the NCATS CANVASS Library (AID 1347353). Further: nearly all actives have a fitted effect of over 60% in size. Summed up: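 Cells are plated at 750 per well and rest for 4 hours. Compounds are added across eleven concentrations, and incubated 72 hours before ATP is quantified by luminescence.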
Assay [5] can be described thus: UWB1.289-WTBRCA1 Cancer Cell Toxicity qHTS against the NCATS CANVASS Library (AID 1347354). Summed up: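 First, 1000 cells go into each well and rest for 4 hours. Next, an 11-point dilution range is pinned in. Plates then incubate 72 hours before CellTiter-Glo addition and luminescence reading.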
Assay [6] can be described thus: HEK293 18hr Apoptosis Induction qHTS against the NCATS CANVASS Library (AID 1347357). Further: 0% is about no effect. Summed up:
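Cells seeded at 500/well in DMEM + 10% FBS. Compounds pinned, 11 concentrations. 18 h, 37 degrees C/5% CO2. Caspase-Glo 3/7 added, 15 min RT dark, luminescence read.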

Assay [7] relates to NAD(P)H diaphorase (Clostridium kluyveri). The assay can be described thus: Diaphorse counterscreen qHTS: Assay Interference Panel against the NCATS CANVASS Library (AID 1347362). Further: 0% is about no effect. Summed up:
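Clostridium kluyveri diaphorase in PBS + 0.01% Tween-20 preincubated 15 min with compounds. Resazurin and NADH then added for 5 min at room temperature in the dark; resorufin fluorescence read (ex 525, em 598).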
(A counterscreen serves to expose hits that act by an unwanted route or on another target.)

Assay [8] in a line: KB-8-5-11 Cancer Cell Toxicity qHTS against the NCATS CANVASS Library (AID 1347364). Further: nearly all actives have a fitted effect of over 75% in size. On activity change, negative = toxicity: series mostly up to about 46 µM; on the % scale 0 is the no-effect control and ±100 the full control effect. Summed up:
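Terse: KB-8-5-11, 500 cells/well, 72 hr, 37C/5% CO2, 11-pt titration, CellTiter-Glo readout; confirmatory runs ± 1uM tariquidar in medium.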

A short description of assay [9]: SDT Cancer Cell Toxicity qHTS against the NCATS CANVASS Library (AID 1347365). Further: nearly all actives have a fitted effect of over 60% in size.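 On activity change, negative = cytotoxicity: SDT canine glioma cells 500 per well in 1536 well plates; series mostly up to about 46 µM; on the % scale 0 is the no-effect control and ±100 the full control effect.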 An outline of the steps: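 Cytotoxicity is measured from cellular ATP: compounds in an 11-point concentration series are pinned onto SDT cells, incubated 72 hr at 37C, then CellTiterGlo is added and luminescence read.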
Assay [10] in a line: qHTS for ATAD5 Antagonist screened against the NCATS CANVASS Library (AID 1347370).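 Further: HEK293T cells carrying an ATAD5 luciferase reporter co-treated with 10 µM 5-fluorouridine; series mostly up to about 46 µM; on the % scale 0 is the no-effect control and ±100 the full control effect; nearly all actives have a fitted effect of over 65% in size.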 An outline of the steps: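 Compounds (11-point) co-dosed with 10 µM 5-FUrd for 16 h at 37 °C onto HEK293T-ATAD5 luciferase reporter cells. Viability measured by CellTiter-Fluor fluorescence, then ATAD5 reporter signal by luminescence.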
Assay [11] can be described thus: qHTS for Hypoxia signaling pathway (HIF-1) antagonists against the NCATS CANVASS Library (AID 1347374).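 Further: HRE-bla ME-180 cells stimulated with cobalt chloride to stabilize HIF-1alpha; series mostly up to about 38 µM; on the % scale 0 is the no-effect control and ±100 the full control effect; nearly all actives have a fitted effect of over 60% in size.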 Summed up:
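Antagonism scored as loss of CoCl2-driven (60 uM stock added) HRE beta-lactamase signal, read by CCF4 FRET at 460/530 nm. Compounds were tested in an 11-point series on ME-180 reporter cells for 17 hrs at 37C, with parallel CellTiter-Glo cytotoxicity.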

A short description of assay [12]: qHTS for Hypoxia signaling pathway (HIF-1) agonists against the NCATS CANVASS Library (AID 1347375). Further: potency means the concentration at half of the fitted maximal effect. On activation: 0% is about no effect. An outline of the steps:
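Cells plated and rested 5 h, compounds pinned in DMSO across 11 concentrations, incubated 17 h at 37C, loaded with CCF4-AM for 2 h, fluorescence read at 460 and 530 nm, then CellTiter-Glo luminescence measured for viability and normalization.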

Assay [13] is described as follows: Cytotoxicity qHTS for assessment of Hepg2 cells membrane integrity screened against the NCATS CANVASS Library (AID 1347387). Summed up:
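Cells were seeded at 2000 per well and left overnight to attach. Compounds were pin-transferred to give 0.59 nM - 46 uM in an 11-point series and incubated 5 hr at 37C. CytoTox-ONE reagent was added and, after 10 min at room temperature, fluorescence (ex 560, em 590 nm) was read.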

Assay [14] can be described thus: qHTS for activators of Nrf2/ARE signaling pathway screened against the NCATS CANVASS Library (AID 1347391). Further: nearly all actives have a fitted effect of over 60% in size. Further: potency means the concentration at half of the fitted maximal effect. On activation: 0% is about no effect. Summed up:
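Beta-lactamase reporter signal, read as 460 and 530 nm emission under 405 nm excitation after 2 h CCF4 loading, reflected ARE activation in HepG2 cells treated 16 h with an 11-point series.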

Assay [15] can be described thus: Vero-766 cells viability qHTS against the NCATS CANVASS Library: Counterscreen for Zika virus inhibition assay (AID 1347394). An outline of the steps:
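Vero 766, no virus; 1000 cells/well; o/n attach; cpd 11-pt; 72 h, 37C, 5% CO2; CTG luminescence; cell-free media wells = 100% inhibition.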

Assay [16] is described as follows: qHTS for inhibitors of Wild type Zika virus screened against the NCATS CANVASS Library (AID 1347396).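 Further: ATP luminescence of surviving cells so rescue from viral cell killing; series mostly up to about 46 µM; on the % scale 0 is the no-effect control and ±100 the full control effect.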 Summed up: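 Luminescent CellTiter Glo read-out of virus-induced cytotoxicity, 72 h post-infection, in Vero 766 cells. Compounds were tested at 11 concentrations; uninfected, vehicle-treated wells defined 100% inhibition.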
Assay [17] is described as follows: Redox Reaction Profiling qHTS: Assay Interference Panel against the NCATS CANVASS Library (AID 1347401).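 Further: 100% = activation by 2 µM chloranil control.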 Summed up:
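Fluorescence read-out (525 nm excitation, 598 nm emission) at time zero and after 15 min in the dark tracked resorufin formation. Mix: 5 uM resazurin, 200 uM DTT, HEPES pH 7.3 buffer with NaCl.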

Assay [18] can be described thus: UWB1.289 Cancer Cell Toxicity qHTS against the NCATS CANVASS Library (AID 1347347). Summed up:
as §1

Assay [19] can be described thus: qHTS for activators of dead-cell proteases activity screened against the NCATS CANVASS Library (AID 1347392).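 Further: luminescence from protease leaking out of membrane-damaged cells cleaving impermeant substrate; 0% is about no effect; rising signal means more cytotoxicity.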 Summed up:
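HepG2, 2000 cells/well, 18 h attach; cpd 11-pt, 5 h 37C 5% CO2; CytoTox-Glo (AAF-aminoluciferin) 15 min RT; luminescence read.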

A short description of assay [20]: G06 Cancer Cell Toxicity qHTS against the NCATS CANVASS Library (AID 1347368). Summed up: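 Cells were plated at 500 per well, then compounds were added over an 11-point range. After 72 hr at 37C, CellTiterGlo was added and luminescence measured as ATP content.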

Regarding `CC12C[C@]3(O)O[C@@H](O1)[C@]1(COC(=O)c4ccccc4)[C@@H]3CC21OC1OC(CO)C(O)C(O)C1O` (stereo not given in full), the Potency result in assay [1], in assay [2], in assay [3], in [4], in assay [5] and in assay [6] was “inactive” in each case. Besides, the Potency entry in assay [7], in assay [8], in assay [9], in assay [10], in [11] and in assay [12] was “inactive” throughout. The Potency result in assay [14], in assay [15], in assay [16] and in assay [17] was “inactive” in each case. Besides, the compound was classed as inactive in assay [13].

Consider `CO[C@@H]1[C@H](O)[C@@H](C)O[C@@H](OC[C@H]2/C=C/C=C/C(=O)C(C)C[C@H](C)C(O[C@@H]3O[C@H](C)CC4(OC(=O)O[C@@H]4C)C3O)[C@@H](C)/C=C/C(=O)OC2C)[C@@H]1OC` (stereo not given in full), for which the figures for the Potency in [1] and in assay [14] were 49.3 µM (active) and 14.8 µM (active), respectively. In addition, the Potency entry in [18], in [3], in assay [4], in assay [5], in assay [6] and in assay [7] was “inactive” in each case. In addition, the Potency entry in assay [8], in assay [9], in assay [11], in assay [12], in assay [19] and in assay [16] was “inactive” each time. Further, the Potency result in assay [17] was “inactive”. In assay [13], the outcome was inactive.

Take `COc1ccc([C@@H]2c3cc(OC)c(OC)cc3C(=O)[C@H](C)C2C)cc1OC` (stereo not given in full): the activity change, negative = cytotoxicity in [18] was 3.43% [at 7.64 µM]; in assay [3], 1.86% [at 7.64 µM]. For the same compound, the outcome was “inactive [at 9.19 µM]” in assay [4], “inactive [at 7.64 µM]” in [5] and “inactive [at 9.19 µM]” in assay [9]. Besides, the activity change, negative = inhibition was 0.301% [at 11.5 µM] in assay [7], -23.2% [at 9.19 µM] in assay [10] and 9.63% [at 7.64 µM] in assay [11]. Further, in [8], the activity change, negative = toxicity is -6.69% [at 9.19 µM]. For the same compound, the results for the activity change, negative = cytotoxic in [20] and in assay [15] were 9.12% [at 9.19 µM] and -18.3% [at 9.19 µM], respectively. In addition, the activation in [12] was -1.07% [at 7.64 µM]; in [14], 4.51% [at 9.19 µM]. The cytotoxicity (LDH release) in [13] is 0.689 [at 9.19 µM]. Further, in assay [19], the activation (cytotoxicity) was -0.488% [at 9.19 µM]. Further, the activity change, negative = antiviral in [16] was 5.82% [at 9.14 µM]. The activation (redox signal) in assay [17] was -5.6% [at 11.4 µM].

Regarding `CC1(C)[C@H](Br)CC[C@]23C[C@]4(C)C(=O)CC12C[C@H]34`, the Potency result in assay [18], in [2], in [3], in assay [4], in assay [5] and in assay [7] was “inactive” throughout. The Potency result in assay [8], in assay [9], in [20], in assay [10], in assay [11] and in assay [12] was “inactive” in each case. Besides, the Potency result in [14], in assay [15], in [16] and in assay [17] was “inactive” in each case. Besides, in assay [13], the compound was called inactive.

For `CNc1ccc(Cl)cc1C(=O)OC[C@]1(C)[C@H]2CC[C@]3(C)[C@@H](C[C@@H](OC)[C@H](C)[C@H]3C3=C(O)C(=O)OC3O)[C@]2(C)CC[C@H]1O` (stereo not given in full), the Potency entry in [18], in [2], in assay [3], in assay [4], in assay [5] and in assay [7] was “inactive” throughout. Besides, the Potency result in [8], in assay [10], in [11], in assay [14], in [15] and in [16] was “inactive” in each case. The Potency entry in assay [17] is “inactive”. The Potency in assay [12] was 13.3 µM (active). Besides, in assay [13], the compound was classed as inactive.

With `CCC1=C2CCCN3C(=O)O[C@H]([C@H]1OC(C)=O)[C@H]23`, the Potency result in [1], in [18], in assay [3], in assay [4], in assay [5] and in assay [6] was “inactive” in each case. Also, the Potency entry in assay [7], in [8], in [9], in [20], in [10] and in [11] was “inactive” throughout. Besides, the Potency entry in assay [12], in assay [14], in assay [19], in assay [16] and in assay [17] was “inactive” each time. In addition, the compound was classed as inactive in assay [13].
